Compound activity as filed in PubChem.
Only some compounds are listed: those with a hit (about 8.8% of all), similar ones and a draw of the others.
KB-V1 MDR tox – KB-V1 MDR subline cytotoxicity; AID 1347076; KB-V1 MDR cells viability, CellTiter-Glo, 72 h; actives 3.4% (n = 400,000); Potency, µM (series often up to 46.1 µM), usual class: cytotoxic; also: potency is read from the fitted curve at half-maximal effect; nearly all actives have a fitted effect of over 60% in size
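KB-V1 MDR subline cells in DMEM (phenol-red free, 10% FBS) exposed to compounds in qHTS concentration series for 72 h at 37 degrees C. Viability read by CellTiter-Glo luminescence; concentration-effect curves fitted after normalization and correction.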
HT1080 IDH1KD tx – toxicity to HT-1080 IDH1 knockdown cells (counter line); AID 686971; Potency, µM (top dose mostly 46.1 µM), without a hit: top-dose activity, negative = toxicity, actives largely listed as cytotoxic; HT-1080 IDH1 knockdown viability, ATP luminescence, 48 h; actives 2% (n = 360,000);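 also: potency is read from the fitted curve at half-maximal effect; 0% = DMSO wells and -100% = cell-free medium wells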
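After a 2 h attachment period, IDH1KD HT-1080 cells took pin-transferred compound for 48 h at 37 °C; ATP-based luminescence after 10 min room-temperature reagent incubation reported viability.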
IL1B secr inh – blocks inflammasome-driven IL-1 beta release | activity change, % at 57.5 µM | actives 4.7% (n = 360,000) | THP-1 LPS/ATP IL-1B secretion, AlphaLISA, 16 h; active compounds read low | AID 743279; in the data active = activity change below about -50%; inconclusive = mostly about -30% to -49%
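THP-1 cells pretreated 1 hr with compounds (up to 57.5 uM final), then stimulated with LPS (250 ng/mL final) plus ATP (1.25 mM final); secreted IL-1B measured by AlphaLISA after 16 hr, decreased signal indicating inhibition.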
KB-3-1 cytotox – kills parental KB-3-1 adenocarcinoma cells | AID 1347075 | Potency, µM (highest dose often 46.1 µM), most hits filed as cytotoxic | actives 1.4% (n = 400,000) | KB-3-1 viability, CellTiter-Glo ATP luminescence, 72 h; also: potency is read from the fitted curve at half-maximal effect; nearly all actives have a fitted effect of over 60% in size
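Parental KB-3-1 viability, qHTS format: 72 h compound exposure, 37 °C; CellTiter-Glo; media-only wells and DMSO plates as controls; concentration-effect fits on corrected data.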
HT1080NT lethal – kills 2HG-producing HT-1080-NT fibrosarcoma cells. HT-1080-NT fibrosarcoma viability, CellTiter-Glo ATP luminescence, 48 h. Potency, µM (doses to about 46.1 µM), inactives show top-dose activity, negative = less viability, hits mostly cytotoxic. actives 1.6% (n = 360,000). AID 686970;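 also: NT is the 2HG producing partner of a matched IDH1 knockdown line; potency is read from the fitted curve at half-maximal effect; 0% = DMSO-treated cells and -100% = media-only wells without cells; nearly all actives have a fitted effect of over 55% in size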
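Fibrosarcoma NT cells, 750 per well in 5% FBS RPMI, were exposed to compound for 48 hours. Viability: CellTiter-Glo luminescence.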
Numbers without * were called inactive; i = inactive; ? = inconclusive; / = not tested or not shown. Unless noted, calls follow the shape of the dose curve; as a rule, active = well fitted curve in the direction sought with a large enough effect; inconclusive = small, poorly fitted or top-dose-only effect, or another doubt; inactive = no such curve, though single readings can be large; an effect the other way counts as inactive or inconclusive. Unless noted, % is scaled to controls: 0 for no effect and ±100 for the full control effect.

SMILES	KB-V1 MDR tox	HT1080 IDH1KD tx	IL1B secr inh	KB-3-1 cytotox	HT1080NT lethal
CCOc1ccccc1OCCCC(=O)N(CC)CC(=O)Nc1c(F)cccc1F	i	21.3%	-1.8	i	-2.0%
Cc1ccc2nc(N(CCCN(C)C)C(=O)c3sc4ccccc4c3Cl)sc2c1	?	-23.0%	-91.4*	i	?
Cc1nn(-c2ccccc2)c(C)c1NC(=O)COC(=O)CCc1ccccc1	?	10.3%	19.5	i	26.8%
COc1ccc2[nH]c(=O)c(CN(C(=O)c3cccc(Cl)c3)c3cccc(C)c3)cc2c1	i	/	/	i	/
CCN(CC)S(=O)(=O)c1cccc(C(=O)N/N=C/c2cccc(O)c2O)c1	i	?	0.0	i	?
CC(=O)Nc1cccc(-c2ccnc3c2CC(C)(C(=O)Nc2cccc(OC(F)(F)F)c2)O3)c1 (stereo not drawn)	?	?	13.4	?	9.2µM*
Cc1ccc(-n2c(C)cc(C(=O)COc3c(CO)cc(F)cc3CO)c2C)cc1C	7.31µM*	-3.8%	?	i	0.2%
CCCC(=O)OCCNc1cc(SCc2ccco2)c2nonc2c1[N+](=O)[O-]	i	23.1µM*	?	i	?
Cc1cc2sc3ccccc3c(=O)c2c(C)c1O	18.4µM*	-17.7%	9.4	?	-1.2%
Cc1cccc(OCC(O)Cn2c(=N)n(Cc3ccccc3)c3ccccc32)c1 (stereo not drawn)	?	-18.1%	-53.9*	i	-1.2%
O=C(Nc1ccc(NC(=O)c2ccco2)cc1)c1ccco1	i	-5.8%	-13.1	i	-3.0%
O=C(NCc1ccc(F)cc1)c1ccc(S(=O)(=O)N2CCCC2)cc1	?	5.0%	-11.1	i	-2.0%
O=[N+]([O-])c1ccccc1-c1ccc(C(=S)N2CCCC2)o1	i	-9.8%	1.3	i	0.7%
CC(C)(C)OC(=O)N1CCC(c2nnc(SCc3cccc(Cl)c3)o2)CC1	18.4µM*	/	/	i	/
COC(=O)[C@]12CCCCC=C1N(CCC1=CCCCC1)C(=O)[C@H](CC(=O)NCc1cccc3ccccc13)C2	i	16.4µM*	-9.2	i	?
CCc1c(C(=O)N/N=C/c2cccs2)nnn1-c1nonc1N	i	1.6%	0.0	i	-1.1%
CCOc1ccccc1CNC(=O)c1ccc(NC(=O)N2CCSc3ncccc32)cc1	i	/	/	i	/
CCc1nc2ccc(C(=O)Nc3cc(-c4ccccc4)ccc3OC)cn2c1N(CCN(C)C)CC1CC1	?	18.4µM*	?	?	?
CC(=O)c1cccc(NC(=O)Cn2c(-c3cncs3)nc3ccccc32)c1	i	/	/	i	/
CC(C)=CCc1cc([C@@H]2COc3c(ccc4c3C=CC(C)(C)O4)C2)c(O)cc1O	i	?	-51.0*	i	?
CN1CCN(CC(=O)N2N=C(c3cccs3)CC2c2ccco2)CC1 (stereo not drawn)	i	-14.7%	12.7	i	0.0%
COc1ccc(N2CCN(C(CNC(=O)C(=O)NCCC3=CCCCC3)c3ccco3)CC2)cc1 (stereo not drawn)	2.59µM*	0.3%	8.2	i	-0.9%
O=C(NN1C(=O)c2ccccc2NC1c1ccc([N+](=O)[O-])o1)c1ccccc1 (stereo not drawn)	i	-15.5%	-76.3*	i	-15.1%
COc1ccc(-c2cc(=O)c3c(C)cc(O)cc3o2)cc1	2.59µM*	1.5%	-8.4	i	6.3%
COc1ccc2ncnc(NCC3CCCO3)c2c1-c1ccc2c(c1)OCO2 (stereo not drawn)	i	/	/	i	/
COc1cccc(NC(=O)CC(C)S(=O)(=O)c2ccc3c(c2)NC(=O)CO3)c1 (stereo not drawn)	i	/	/	i	/
Cc1nn(C(=O)c2c([N+](=O)[O-])cnn2C)c(C)c1Cl	i	-3.5%	-21.7	i	-8.5%
CCN(CC)C(=O)CSc1nc(Cc2ccccc2)nc2ccccc12	i	-8.8%	-21.7	i	-1.7%
COc1ccc(N2CCN(C(=O)CN3C(=O)NC(C)(c4ccc5ccccc5c4)C3=O)CC2)cc1 (stereo not drawn)	2.31µM*	-29.0%	-10.1	23.1µM*	-13.8%
